Where “and” joins values, the source holds several entries; their conditions need not be identical. Equal values may be shown once. Inconclusive results are not listed. Calls of active or inactive are those of the source. Rule for the calls, unless noted: active = hit-call score of the fitted dose curve at least 0.9, where 1 is the maximum; inactive = score below 0.9.

Test [1] deals with Estrogen receptor (Homo sapiens) (UniProt P03372). Description: OT_ERa_GFPERaERE_0480: Odyssey Thera (OT) 8-hour HeLa Transcription Induction Assay for Estrogen Receptor (AID 2283381). Put shortly: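 An 8 h HeLa transcription-induction format with a GFP reporter under ERE control, read by fluorescence microscopy; single endpoint fitted positively with DMSO as baseline.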
For test [2] the target is unchanged. Briefly: OT_ERa_GFPERaERE_0120: Odyssey Thera (OT) 2-hour HeLa Transcription Induction Assay for Estrogen Receptor (AID 2283382; active = hit-call score of the fitted dose curve at least 0.9, where 1 is the maximum). The essentials:
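Two-hour compound treatment of HeLa cells preceded microscopy imaging of an inducible fluorescent reporter. Image-based quantification gave one endpoint, analysed for signal increase relative to DMSO controls.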

Test [3] addresses Retinoic acid receptor RXR-alpha (Homo sapiens) (UniProt P19793). Briefly: OT_NURR1_NURR1RXRa_0480: Odyssey Thera (OT) 8-hour HEK293T Protein Complementation Assay for Nurr1/retinoid X receptor (RXR) (AID 2283385; active = hit-call score of the fitted dose curve at least 0.9, where 1 is the maximum). Put shortly: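 Gain in fluorescent complementation signal over DMSO, measured 8 hours after chemical dosing of human kidney HEK293T cells, indicated enhanced Nurr1–RXRα association.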

The target is the same in test [4]. Description: OT_NURR1_NURR1RXRa_1440: Odyssey Thera (OT) 24-hour HEK293T Protein Complementation Assay for Nurr1/retinoid X receptor (RXR) (AID 2283386; active = hit-call score of the fitted dose curve at least 0.9, where 1 is the maximum). The essentials:
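Cell-based binding reporter: HEK293T cells, 24 h exposure, fluorescence-detected fragment complementation, DMSO as baseline.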

For test [5], the target named is Peroxisome proliferator-activated receptor gamma (Homo sapiens) (UniProt P37231). Description: OT_PPARg_PPARgSRC1_0480: Odyssey Thera (OT) 8-hour Protein-Complementation Assay for Peroxisome Proliferator-activated Receptor Gamma / SRC-1 Co-activator (AID 2283387; active = hit-call score of the fitted dose curve at least 0.9, where 1 is the maximum). Put shortly: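 Read-out: 488 nm N/C fluorescence ratio from complemented Venus YFP fragments, ≥350 cells per image, gain-of-signal fitted against DMSO baseline. Fusions of PPARg/SRC-1 with IFP1/IFP2 expressed transiently in HEK293T; compounds applied 8 h.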

Test [6] shares this target. Briefly: OT_PPARg_PPARgSRC1_1440: Odyssey Thera (OT) 24-hour Protein-Complementation Assay for Peroxisome Proliferator-activated Receptor Gamma/ SRC-1 Co-activator (AID 2283388; active = hit-call score of the fitted dose curve at least 0.9, where 1 is the maximum). The essentials: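 HEK293T transiently transfected with PPARg/SRC-1 split-Venus YFP fusions 48 h before dosing, then treated 24 h at 37C. Fixed cells imaged; nuclear/cytoplasmic 488 nm fluorescence ratio, gain of signal versus DMSO.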

Read-out in test [7]: Tumor necrosis factor receptor superfamily member 6 (Homo sapiens) (UniProt P25445)
Description: LTEA_HepaRG_FAS: Life Technologies and Expression Analysis (LTEA) Assay for Fas cell surface death receptor (FAS) using HepaRG (AID 2283447). The settings on record: mRNA level, 48 h; actives raise or lower the signal. The essentials:
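FAS transcript level was measured by TaqMan qRT-PCR against three housekeeping genes after 48 h chemical exposure. Cells were HepaRG, 0.5% DMSO vehicle, with a top concentration of 100 uM and half-log dilutions over eight points, in duplicate.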

Read-out in test [8]: Fatty acid synthase (Homo sapiens) (UniProt P49327)
Briefly: LTEA_HepaRG_FASN: Life Technologies and Expression Analysis (LTEA) Assay for Fatty Acid Synthase (FASN) using HepaRG (AID 2283448).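 For AC50: differentiated human HepaRG liver cells in serum-free induction medium.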 The settings on record: mRNA level, 48 h; actives raise or lower the signal. The essentials:
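In human HepaRG cultures, 48 h chemical exposure (up to 100 uM, 0.5% DMSO) preceded TaqMan qRT-PCR of FASN.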

Read-out in test [9]: Cyclin D2 (CCND2), CCND2 (gene 894)
Briefly: LTEA_HepaRG_CCND2: Life Technologies and Expression Analysis (LTEA) Assay for Cyclin D2 (CCND2) using HepaRG (AID 2283449). As to conditions: mRNA level, 48 h; actives raise or lower the signal. The essentials: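 CCND2 transcript levels, quantified by qRT-PCR and normalised to three housekeeping genes, were fitted bidirectionally against 0.5% DMSO. HepaRG cultures were dosed 48 h in duplicate with an 8-point half-log series up to 100 uM.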

The nature of test [10]: CEETOX_H295R_OHPREG: CeeTox H295R High-throughput Steroidogenesis Assay for OH-Pregnenolone (OHPREG) (AID 2283434). As to conditions: actives raise or lower the signal. The essentials: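 Secreted 17alpha-hydroxypregnenolone measured by HPLC-MS/MS after liquid-liquid extraction. Human adrenal H295R cells received 48 h forskolin (10 uM) stimulation before 48 h chemical exposure at 0.1% final DMSO; MTT viability in same wells; bidirectional fit against DMSO.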

Test [11] in a line: CEETOX_H295R_OHPROG: CeeTox H295R High-throughput Steroidogenesis Assay for OH-Progesterone (OHPROG) (AID 2283435).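 For AC50: 17alpha-hydroxyprogesterone secreted into medium measured by HPLC-MS/MS.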 As to conditions: actives raise or lower the signal. The essentials: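 Human adrenocortical H295R cells, passage 10 or lower, were treated with chemical for 48 h after forskolin priming, and hormone output in the medium was quantified by LC-MS/MS.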
Test [12] in a line: CEETOX_H295R_ANDR: CeeTox H295R High-throughput Steroidogenesis Assay for Androstenedione (ANDR) (AID 2283436). The settings on record: actives raise or lower the signal. The essentials: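 Medium from 48 h chemical-treated H295R adrenal cells was extracted with MTBE and androstenedione measured by LC-MS/MS. Activity was fit in both directions relative to DMSO. Cytotoxic concentrations were re-tested after dilution until MTT viability reached ≥70%.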

Test [13] in a line: CEETOX_H295R_ESTRADIOL: CeeTox H295R High-throughput Steroidogenesis Assay for Estradiol (AID 2283440).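 Note: estradiol secreted into medium quantified by LC-MS/MS after dansyl derivatisation.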 The settings on record: actives raise or lower the signal. Put shortly:
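H295R cells pre-stimulated 48 h with 10 uM forskolin, then exposed 48 h to chemical in 0.1% DMSO. Medium estradiol quantified by MTBE extraction, dansyl derivatisation and HPLC-MS/MS; bidirectional fit versus DMSO; MTT viability required >/=70%.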

A short description of test [14]: CEETOX_H295R_ESTRONE: CeeTox H295R High-throughput Steroidogenesis Assay for Estrone (AID 2283441).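 Note: estrone secreted into medium measured by LC-MS/MS after dansyl derivatization.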 The settings on record: actives raise or lower the signal. Put shortly: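 Forskolin-stimulated H295R cells are treated 48 h with chemical, and estrone in the medium is measured by LC-MS/MS. Activity is fitted in both directions relative to DMSO controls, with chemicals diluted until MTT viability reaches at least 70%.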

Test [15] is described as follows: CEETOX_H295R_PROG: CeeTox H295R High-throughput Steroidogenesis Assay for Progesterone (PROG) (AID 2283442).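 Note: human H295R adrenal cells primed with 10 µM forskolin before dosing.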 As to conditions: actives raise or lower the signal. The essentials:
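H295R adrenal cells prestimulated 48 h with 10 uM forskolin, then exposed 48 h to test chemical in 0.1% DMSO. Progesterone in medium quantified by HPLC-MS/MS after MTBE extraction; viability checked by MTT in same wells.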

Test [16] concerns the target Bile acid receptor (Homo sapiens) (UniProt Q96RI1). Briefly: OT_FXR_FXRSRC1_0480: Odyssey Thera (OT) 8-hour HEK293T Protein-Complementation Assay for Farnesoid X receptor/SRC-1 Co-activator (AID 2283383; active = hit-call score of the fitted dose curve at least 0.9, where 1 is the maximum). Put shortly:
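Readings were taken 8 h after dosing HEK293T cells in a split-reporter complementation format pairing FXR with SRC-1. Increased fluorescence relative to DMSO-treated wells defined activity.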

Test [17] has the same target. Description: OT_FXR_FXRSRC1_1440: Odyssey Thera (OT) 24-hour HEK293T Protein-Complementation Assay for Farnesoid X receptor/SRC-1 Co-activator (AID 2283384; active = hit-call score of the fitted dose curve at least 0.9, where 1 is the maximum). The essentials:
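Single endpoint, analysed for increased fluorescence against DMSO controls. HEK293T cells carrying FXR and SRC-1 linked to complementary reporter halves were exposed to chemicals for 24 h before reading.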

A short description of test [18]: CEETOX_H295R_11DCORT: CeeTox H295R High-throughput Steroidogenesis Assay for 11-Deoxycortisol (11DCORT) (AID 2283432). The settings on record: actives raise or lower the signal. The essentials:
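H295R cells; 10 uM forskolin prestim 48 h; compound in 0.1% DMSO 48 h; media extracted with MTBE; 11-deoxycortisol by LC-MS/MS, 7-point standard curve; gain/loss vs DMSO baseline; viability by MTT in same wells.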

A short description of test [19]: CEETOX_H295R_CORTISOL: CeeTox H295R High-throughput Steroidogenesis Assay for Cortisol (AID 2283438).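 Note: cortisol secreted into medium quantified by LC-MS/MS.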 As to conditions: actives raise or lower the signal. Put shortly: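 Steroidogenesis in H295R, per modified OECD 456: 48 h forskolin (10 uM), then 48 h exposure, 0.1% DMSO. Cortisol by extraction and tandem MS; viability by MTT (570/650 nm); cytotoxic chemicals diluted and re-tested.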

The nature of test [20]: CEETOX_H295R_DOC: CeeTox H295R High-throughput Steroidogenesis Assay for DOC (AID 2283439). The settings on record: actives raise or lower the signal. Put shortly: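 H295R, fsk 10 uM ×48 h pre, cmpd ×48 h (0.1% DMSO). Media → MTBE extr. → LC-MS/MS, DOC. Bidirectional fit vs DMSO; MTT viability same wells, re-test diluted if <70%.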

Sequence of Estrogen receptor (Homo sapiens) (P03372 whole entry, looked up): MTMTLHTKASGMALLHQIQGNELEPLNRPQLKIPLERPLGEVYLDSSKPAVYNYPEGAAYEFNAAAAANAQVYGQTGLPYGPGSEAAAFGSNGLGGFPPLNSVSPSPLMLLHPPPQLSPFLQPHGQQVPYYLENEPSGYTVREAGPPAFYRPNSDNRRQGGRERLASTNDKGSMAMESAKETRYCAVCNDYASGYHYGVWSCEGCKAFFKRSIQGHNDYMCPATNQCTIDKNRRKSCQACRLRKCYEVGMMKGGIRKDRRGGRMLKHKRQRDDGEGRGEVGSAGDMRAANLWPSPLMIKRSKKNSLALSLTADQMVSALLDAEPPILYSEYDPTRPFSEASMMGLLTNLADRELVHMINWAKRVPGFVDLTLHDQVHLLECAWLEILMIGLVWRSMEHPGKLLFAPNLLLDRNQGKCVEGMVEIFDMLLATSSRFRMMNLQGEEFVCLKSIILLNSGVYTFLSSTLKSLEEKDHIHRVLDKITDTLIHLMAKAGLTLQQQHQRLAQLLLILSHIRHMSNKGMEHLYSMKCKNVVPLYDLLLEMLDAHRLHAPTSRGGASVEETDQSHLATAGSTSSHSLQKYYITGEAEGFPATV
Sequence of Retinoic acid receptor RXR-alpha (Homo sapiens) (P19793 whole entry, looked up): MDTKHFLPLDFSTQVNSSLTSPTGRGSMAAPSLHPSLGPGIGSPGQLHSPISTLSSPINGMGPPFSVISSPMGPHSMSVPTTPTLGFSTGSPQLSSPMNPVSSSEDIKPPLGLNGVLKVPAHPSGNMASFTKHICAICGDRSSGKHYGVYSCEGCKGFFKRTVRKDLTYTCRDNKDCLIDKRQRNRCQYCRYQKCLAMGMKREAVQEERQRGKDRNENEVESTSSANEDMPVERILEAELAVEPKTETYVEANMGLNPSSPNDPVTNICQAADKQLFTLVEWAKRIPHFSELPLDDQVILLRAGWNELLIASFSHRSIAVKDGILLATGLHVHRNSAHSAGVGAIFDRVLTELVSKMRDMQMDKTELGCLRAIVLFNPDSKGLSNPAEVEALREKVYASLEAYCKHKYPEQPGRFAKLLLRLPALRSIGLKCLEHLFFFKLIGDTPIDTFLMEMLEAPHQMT
Sequence of Peroxisome proliferator-activated receptor gamma (Homo sapiens) (P37231 whole entry, looked up, the tested form may be a part): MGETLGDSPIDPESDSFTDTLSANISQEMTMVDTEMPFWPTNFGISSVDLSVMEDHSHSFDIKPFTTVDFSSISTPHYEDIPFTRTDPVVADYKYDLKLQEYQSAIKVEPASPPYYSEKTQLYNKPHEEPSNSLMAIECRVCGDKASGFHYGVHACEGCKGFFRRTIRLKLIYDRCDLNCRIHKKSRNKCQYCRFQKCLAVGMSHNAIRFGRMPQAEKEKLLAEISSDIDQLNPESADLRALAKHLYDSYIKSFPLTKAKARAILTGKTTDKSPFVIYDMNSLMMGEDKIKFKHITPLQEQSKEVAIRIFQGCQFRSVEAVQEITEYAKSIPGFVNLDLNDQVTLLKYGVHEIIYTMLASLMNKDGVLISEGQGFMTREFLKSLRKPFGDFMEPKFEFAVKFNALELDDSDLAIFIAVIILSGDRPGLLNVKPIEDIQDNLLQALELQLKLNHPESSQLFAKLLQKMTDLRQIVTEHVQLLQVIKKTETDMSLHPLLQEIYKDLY
Sequence of Fatty acid synthase (Homo sapiens) (P49327 whole entry, looked up): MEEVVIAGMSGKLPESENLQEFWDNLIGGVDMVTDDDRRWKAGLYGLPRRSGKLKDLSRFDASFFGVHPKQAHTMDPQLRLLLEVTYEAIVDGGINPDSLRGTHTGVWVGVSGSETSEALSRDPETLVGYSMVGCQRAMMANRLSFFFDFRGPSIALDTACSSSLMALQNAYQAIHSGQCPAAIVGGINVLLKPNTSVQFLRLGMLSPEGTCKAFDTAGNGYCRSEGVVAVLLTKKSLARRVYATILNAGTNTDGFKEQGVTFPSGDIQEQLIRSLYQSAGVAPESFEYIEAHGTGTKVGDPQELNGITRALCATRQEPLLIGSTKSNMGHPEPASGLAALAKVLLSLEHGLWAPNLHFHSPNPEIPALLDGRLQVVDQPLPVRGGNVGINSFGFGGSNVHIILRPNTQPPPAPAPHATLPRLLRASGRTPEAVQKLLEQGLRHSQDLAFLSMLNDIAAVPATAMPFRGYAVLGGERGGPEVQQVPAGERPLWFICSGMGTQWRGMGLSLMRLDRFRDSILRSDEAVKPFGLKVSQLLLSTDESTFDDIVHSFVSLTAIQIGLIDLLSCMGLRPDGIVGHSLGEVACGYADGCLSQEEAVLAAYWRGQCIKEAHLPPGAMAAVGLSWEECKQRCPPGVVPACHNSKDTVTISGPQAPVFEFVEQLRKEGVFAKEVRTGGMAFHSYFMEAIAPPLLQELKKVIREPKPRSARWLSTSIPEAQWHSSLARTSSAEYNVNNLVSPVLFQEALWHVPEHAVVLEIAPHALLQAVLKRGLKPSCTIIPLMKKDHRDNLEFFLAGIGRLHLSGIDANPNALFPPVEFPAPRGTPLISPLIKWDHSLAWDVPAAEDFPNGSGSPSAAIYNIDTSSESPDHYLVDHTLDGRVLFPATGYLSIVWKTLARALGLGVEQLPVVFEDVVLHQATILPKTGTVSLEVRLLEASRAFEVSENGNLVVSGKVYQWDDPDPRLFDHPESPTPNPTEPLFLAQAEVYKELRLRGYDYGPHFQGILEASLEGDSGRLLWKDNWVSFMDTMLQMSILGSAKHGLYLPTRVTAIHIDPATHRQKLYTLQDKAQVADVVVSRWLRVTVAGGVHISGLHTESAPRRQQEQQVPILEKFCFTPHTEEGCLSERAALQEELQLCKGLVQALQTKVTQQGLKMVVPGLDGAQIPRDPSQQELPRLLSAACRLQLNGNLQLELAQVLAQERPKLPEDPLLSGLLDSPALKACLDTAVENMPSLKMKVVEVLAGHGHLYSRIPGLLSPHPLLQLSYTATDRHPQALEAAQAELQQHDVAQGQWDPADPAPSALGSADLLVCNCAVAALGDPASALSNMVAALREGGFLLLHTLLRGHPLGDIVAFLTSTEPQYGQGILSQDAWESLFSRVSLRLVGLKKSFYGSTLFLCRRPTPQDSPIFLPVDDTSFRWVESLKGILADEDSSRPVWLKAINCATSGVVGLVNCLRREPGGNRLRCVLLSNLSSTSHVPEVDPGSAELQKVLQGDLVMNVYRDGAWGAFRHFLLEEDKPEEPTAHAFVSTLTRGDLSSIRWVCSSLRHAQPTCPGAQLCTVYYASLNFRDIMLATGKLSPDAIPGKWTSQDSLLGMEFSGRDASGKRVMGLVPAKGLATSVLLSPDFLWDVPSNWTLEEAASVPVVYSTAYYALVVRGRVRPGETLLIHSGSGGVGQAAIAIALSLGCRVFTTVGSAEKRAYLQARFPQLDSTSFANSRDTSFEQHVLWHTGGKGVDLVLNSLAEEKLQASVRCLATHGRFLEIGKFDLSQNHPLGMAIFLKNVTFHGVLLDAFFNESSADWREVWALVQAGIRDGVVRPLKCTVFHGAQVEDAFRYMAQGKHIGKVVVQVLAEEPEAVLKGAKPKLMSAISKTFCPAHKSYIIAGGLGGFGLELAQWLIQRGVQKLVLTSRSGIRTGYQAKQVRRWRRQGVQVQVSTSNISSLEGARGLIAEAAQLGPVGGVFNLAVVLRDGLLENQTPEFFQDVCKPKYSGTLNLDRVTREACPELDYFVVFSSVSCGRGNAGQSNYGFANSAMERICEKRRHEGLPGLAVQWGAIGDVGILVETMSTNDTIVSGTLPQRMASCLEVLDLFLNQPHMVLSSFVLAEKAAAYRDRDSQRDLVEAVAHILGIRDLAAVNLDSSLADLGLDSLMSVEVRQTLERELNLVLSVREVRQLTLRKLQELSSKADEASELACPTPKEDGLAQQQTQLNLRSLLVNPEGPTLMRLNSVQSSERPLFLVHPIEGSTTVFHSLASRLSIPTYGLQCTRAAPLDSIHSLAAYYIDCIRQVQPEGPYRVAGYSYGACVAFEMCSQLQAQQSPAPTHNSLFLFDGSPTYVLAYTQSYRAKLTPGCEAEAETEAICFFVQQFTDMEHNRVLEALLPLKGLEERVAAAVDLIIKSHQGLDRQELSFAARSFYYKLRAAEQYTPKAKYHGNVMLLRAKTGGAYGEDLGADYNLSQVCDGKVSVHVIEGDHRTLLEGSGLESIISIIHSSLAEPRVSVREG
Sequence of Bile acid receptor (Homo sapiens) (Q96RI1 whole entry, looked up): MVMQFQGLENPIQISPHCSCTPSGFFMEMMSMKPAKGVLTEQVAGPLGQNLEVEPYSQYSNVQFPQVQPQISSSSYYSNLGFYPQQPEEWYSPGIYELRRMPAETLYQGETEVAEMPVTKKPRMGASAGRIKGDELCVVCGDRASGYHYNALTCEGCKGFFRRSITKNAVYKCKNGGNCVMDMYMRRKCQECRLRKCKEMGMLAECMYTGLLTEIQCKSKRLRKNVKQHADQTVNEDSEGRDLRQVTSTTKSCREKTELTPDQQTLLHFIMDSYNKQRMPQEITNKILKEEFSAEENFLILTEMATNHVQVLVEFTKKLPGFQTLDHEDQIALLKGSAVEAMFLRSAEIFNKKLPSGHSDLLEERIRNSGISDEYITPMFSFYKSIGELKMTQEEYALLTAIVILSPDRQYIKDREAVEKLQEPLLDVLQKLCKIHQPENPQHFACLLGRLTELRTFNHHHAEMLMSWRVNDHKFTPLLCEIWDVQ

One may read the AC50 as the concentration at which the activity in the assay is half-maximal. With `Nc1nc(=S)c2[nH]cnc2[nH]1`, the compound was classed as inactive in test [1], in test [2], in test [3], in test [4], in [5] and in test [6]. The result in [9] was inactive. Further, the AC50 was 3.1 µM (active) in test [7] and 9.16 µM (active) in test [8].

Take `CCC(C)N(C)C(=O)c1cc2ccccc2c(-c2ccccc2Cl)n1` (stereo not given): the call in test [1], in [2], in test [3], in [4], in [5] and in test [6] was inactive. Further, the compound was classed as inactive in [10], in test [12], in test [13], in [14], in test [7] and in test [8]. The result in test [9] was inactive. In addition, the half-maximal activity concentration (AC50) in test [11] was 3.85 µM (active); in test [15] it was 3.89 µM (active).

Regarding `COc1ccc(C(=O)Nc2nc3ccccc3c(NCc3ccccc3)c2C#N)cc1`, the outcome in [1], in [2], in test [16], in test [4], in test [5] and in test [6] was inactive. The outcome in test [18], in test [19], in test [13], in [14], in [7] and in [9] was inactive. Besides, the AC50 in [17] is 14.4 µM (active); in [3], 9.26 µM (active); in test [10], 9.81 µM (active); in test [11] it was 0.349 µM (active); in [20], 3.01 µM (active); in test [15] it was 1.49 µM (active). In addition, in [8], the concentration at half-maximal activity (AC50) was 10.3 µM (active).

Regarding `NC(=Nc1ccccc1)Nc1ccccc1`, the outcome in [1], in test [2], in test [16], in test [17], in test [5] and in [6] was inactive. Also, the compound was called inactive in test [7], in test [8] and in test [9]. For the same compound, the AC50 in test [3] is 5.14 µM (active) and 12.2 µM (active); in [4], 11.6 µM (active).

`Oc1ccc(O)cc1`: the compound was classed as inactive in test [1], in [2], in test [3], in test [5], in test [6] and in test [18]. Moreover, the outcome in test [10], in test [11], in test [19], in test [13], in test [14] and in test [7] was inactive. The compound was called inactive in test [8] and in test [9]. Also, the AC50 in test [4] is 44 µM (active); in [20] it was 2.16 µM (active); in test [15], 3.17 µM (active).

For the compound `COc1ccc(OC(F)(F)F)cc1CN[C@H]1CCCN[C@H]1c1ccccc1`, the AC50 was 85.4 µM (active) in test [1], 75.7 µM (active) in test [2], 11.3 µM (active) in test [16] and 83.9 µM (active) in test [8]. The compound was classed as inactive in test [7] and in test [9].

Turning to `CCCCCCCCCCCCCCCCO`, the compound was classed as inactive in test [1], in test [2], in [3], in test [4], in test [5] and in test [6]. Further, the compound was called inactive in test [7], in test [8] and in test [9].

On to `CCCCc1nc2cccnc2n1Cc1ccc(-c2ccccc2-c2nnn[nH]2)cc1`, for which the compound was classed as inactive in test [1], in test [2], in [18], in [11], in test [19] and in [13]. For the same compound, the compound was classed as inactive in test [14], in [7] and in [9]. For the same compound, the AC50 is 60.8 µM (active) in test [16]; 78.2 µM (active) in test [17]; 15.4 µM (active) in test [3]; 7.85 µM (active) in [4]; 18.5 µM (active) in test [5]; 21.2 µM (active) in [6]. For the same compound, the AC50 in test [10] was 10.6 µM (active); in test [20] it was 10.1 µM (active); in [15], 9.12 µM (active); in test [8] it was 50 µM (active).
